Experimental data: PubChem BioAssay (Tox21)
A number with no mark means an inactive call. Records with an inconclusive call do not appear. Entries that show only a call come without a potency. The source made the active and inactive calls. Calls come from the whole dose curve; as a rule, active = well fitted curve in the direction sought with a large enough effect in the repeat runs; inconclusive = weak or mixed curves; inactive = no such curve, though single readings can be large; an effect the other way counts as inactive or inconclusive.

Columns and labels:
[1] = A CellTox Green Cytotoxicity Assay to monitor cytotoxicity in HepG2 cells - 0 hour (AID 1224882); note: nearly all actives have a fitted effect of over 35% in size
Outline: (§1)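 Using 1536-well format, dye-containing HepG2 suspension was seeded, allowed 5 h at 37 C/5% CO2, dosed by pintool with compounds, positive and negative controls, and imaged for fluorescence across 40 h.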

[2] = A CellTox Green Cytotoxicity Assay to monitor cytotoxicity in HepG2 cells - 32 hour (AID 1224883); note: nearly all actives have a fitted effect of over 50% in size; note: potency is the fitted concentration of half-maximal effect
Outline: as §1

[3] = qHTS RealTime-Glo MT Cell Viability Assay in HepG2 cells - 16 hour (AID 1224885); note: nearly all actives have a fitted effect of over 50% in size
Outline: (§2)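 Compound treatment began 5 h after plating HepG2 cells (600/well) with NanoLuc luciferase and prosubstrate. Plates stayed at 37 C for 40 h; luminescence was captured at six time points, 0 h through 40 h.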

[4] = qHTS RealTime-Glo MT Cell Viability Assay in HEK293 cells - 24 hour (AID 1224886); note: top concentration of the series differs between compounds; nearly all actives have a fitted effect of over 50% in size
Outline: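 Quantitative high-throughput screen of the Tox21 10K library in HEK293: cells and RealTime-Glo reagents plated together, compound added at 5 h, luminescence monitored through 40 h at 37 C.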

[5] = qHTS RealTime-Glo MT Cell Viability Assay in HEK293 cells - 8 hour (AID 1224887); note: top concentration of the series differs between compounds; nearly all actives have a fitted effect of over 50% in size
Outline: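 Viable HEK293 cells reduce a cell-permeant prosubstrate; the product diffuses out and is consumed by NanoLuc in the medium to give light. Compounds went in after a 5 h incubation and plates were read over the treatment course.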

[6] = A CellTox Green Cytotoxicity Assay to monitor cytotoxicity in HEK293 cells - 16 hour (AID 1224888); note: nearly all actives have a fitted effect of over 35% in size
Outline: (§3)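 Fluorescence intensity, read at 0, 8, 16, 24, 32 and 40 h of compound treatment, reflected dye binding to DNA of dead HEK293 cells; compounds (23 nL, DMSO) were added 5 h after plating cells with reagent.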

[7] = qHTS RealTime-Glo MT Cell Viability Assay in HepG2 cells - 0 hour (AID 1224889); note: nearly all actives have a fitted effect of over 50% in size; note: potency is the fitted concentration of half-maximal effect
Outline: as §2

[8] = A CellTox Green Cytotoxicity Assay to monitor cytotoxicity in HepG2 cells - 8 hour (AID 1224890); note: nearly all actives have a fitted effect of over 45% in size
Outline: as §1

[9] = qHTS assay to identify small molecule antagonists of the estrogen receptor alpha (ER-alpha) signaling pathway using the BG1 cell line in the presence of 0.1 nM 17-beta-estradiol - cell viability counter screen (AID 1259241); note: nearly all actives have a fitted effect of over 40% in size
Outline: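 Cytotoxicity counter-screen: live-cell protease activity measured by fluorescence (30 min reagent step) in the same wells. Cells were VM7Luc4E2 with endogenous ER-alpha and ERE-driven luciferase, treated 22 hr at 37C alongside 0.1 nM 17beta-estradiol final.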

[10] = A CellTox Green Cytotoxicity Assay to monitor cytotoxicity in HEK293 cells - 8 hour (AID 1224884); note: nearly all actives have a fitted effect of over 35% in size
Outline: as §3

| SMILES | Potency [1] | Potency [2] | Potency [3] | Potency [4] | Potency [5] | Potency [6] | Potency [7] | Potency [8] | Potency [9] | Potency [10] |
| --- | --- | --- | --- | --- | --- | --- | --- | --- | --- | --- |
| CCC(=O)OC(C)(C)C1CC=C(C)CC1 (stereo not drawn) | inactive | inactive | inactive | inactive | inactive | inactive | inactive | inactive | inactive |  |
| CC(C(=O)O)c1ccc(-c2ccccc2)c(F)c1 (stereo not drawn) | inactive | 54.9 µM (active) | inactive | inactive | inactive | inactive | inactive |  | inactive |  |
| Cc1ccc(C)o1 | inactive | inactive | inactive | inactive | inactive | inactive | inactive | inactive | inactive |  |
| CN(C(=O)CCCOc1ccc2[nH]c(=O)ccc2c1)C1CCCCC1 | inactive | inactive | inactive |  | inactive | inactive | inactive | inactive | inactive | inactive |
| CCOC(=O)C1=C(C)NC(C)=C(C(=O)OC)C1c1cccc([N+](=O)[O-])c1 (stereo not drawn) | inactive | inactive |  |  |  | inactive | 7.56 µM (active) | inactive | inactive | inactive |
| Nc1nc(CC(=O)O)cs1 | inactive | inactive | inactive |  | inactive | inactive | inactive | inactive | inactive |  |
| O=C(O)Cc1cc(I)c(Oc2ccc(O)c(I)c2)c(I)c1 | inactive | inactive | inactive | inactive | inactive | inactive |  | inactive | inactive |  |
| Nc1ccc(C(=O)N2CC3CC(CN(Cc4ccccc4)C3)C2)cc1 | inactive | inactive | inactive | inactive | inactive | inactive | inactive | inactive | inactive |  |
| Oc1ccc(Sc2ccc(O)cc2)cc1 | inactive | inactive | inactive |  |  | inactive | inactive | inactive | inactive | inactive |
| O=[N+]([O-])c1cc[n+]([O-])cc1 | inactive | inactive |  | inactive | inactive | inactive | inactive | inactive |  | inactive |
| CCCCCCc1ccc(N)cc1 | inactive | 49 µM (active) | inactive | inactive |  | inactive | inactive |  | inactive |  |
| CCOc1cc(OCC)c(C(=O)CCC(=O)O)cc1OCC | inactive | inactive | inactive | inactive | inactive | inactive | inactive | inactive | inactive |  |
| O=C=NC1CCC(CC2CCC(N=C=O)CC2)CC1 (stereo not drawn) | inactive | inactive | inactive | inactive | inactive | inactive | inactive | inactive | inactive |  |
| CC(C)=CCCC(C)CC=O (stereo not drawn) | inactive | inactive | inactive | inactive | inactive | inactive | inactive | inactive | inactive |  |
| CN(C)CC[C@@H](c1ccc(Br)cc1)c1ccccn1 | inactive | inactive | inactive |  | inactive | inactive | inactive | inactive | inactive |  |
| CC[C@H](C)[C@H](N)C(=O)O | inactive | inactive | inactive | inactive | inactive | inactive | inactive | inactive | inactive |  |
| CC(C)(C)C(=O)OCOP(=O)(COCCn1cnc2c(N)ncnc21)OCOC(=O)C(C)(C)C | inactive | inactive | inactive |  | inactive | inactive | inactive |  | inactive | inactive |
| CCCCOC(O)CC (stereo not drawn) | inactive | inactive | inactive | inactive | inactive | inactive | inactive |  | inactive |  |
| CCCC(C)C | inactive | inactive | inactive |  | inactive | inactive | inactive | inactive | inactive | inactive |
| Cc1occc1S | inactive | inactive | inactive | inactive | inactive | inactive | inactive | inactive | inactive |  |
| CC[C@H](C)[C@@H](C(=O)O)n1sc2ccccc2c1=O | inactive | inactive | inactive | inactive | inactive | inactive | inactive | inactive | inactive |  |
| CC(=O)SCc1ccco1 | inactive | inactive | inactive | inactive | inactive | inactive | inactive | inactive | inactive |  |
| CC(=O)[C@@]1(O)CC[C@H]2[C@@H]3C[C@H](C)C4=CC(=O)CC[C@]4(C)[C@H]3CC[C@@]21C | inactive | inactive | inactive |  |  | inactive | 1.51 µM (active) | inactive | inactive | inactive |
| CCCCCCCCCC=O | inactive | inactive | inactive | inactive | inactive | inactive | inactive | inactive | inactive |  |
| CCCCOCCOCCOCCOCCO | inactive | inactive | inactive | inactive | inactive | inactive | inactive | inactive | inactive |  |
| CCCCCc1ccc(N)cc1 | inactive | 49 µM (active) | inactive | inactive |  | inactive | inactive |  | inactive |  |
| CC(=O)c1ccc2c(c1)[C@H](NC(=O)c1ccc(F)cc1)[C@@H](O)C(C)(C)O2 | inactive | inactive | inactive | inactive | inactive | inactive | inactive | inactive | inactive |  |
